Test results published in PubChem BioAssay (NCATS).
Results filed as inconclusive are left out. Entries that show only a call come without a potency. A number with no mark means an inactive call. Active and inactive are the calls of the source. Calls follow the shape of the dose curve; as a rule, active = well fitted cell-killing curve with a large enough effect; inconclusive = small, poorly fitted or top-dose-only effect, or effect the other way; inactive = no such curve, though single readings can be large or run the other way.

Assays:
[1] = Viability qHTS for spleen associated tyrosine kinase inhibitor (SYKi) naive MV4-11 cells (AID 1963823); also: nearly all actives have a fitted effect of over 40% in size
In short: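 CellTiter-Glo luminescence, 10 min room-temperature incubation, gave viability. Cells: naive MV4-11 (500/well), treated 72 hr at 37 C, 5% CO2.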

[2] = Viability qHTS for spleen associated tyrosine kinase inhibitor (SYKi) drug resistant MV4-11 cells (AID 1963824); also: nearly all actives have a fitted effect of over 35% in size
In short: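 SYK inhibitor-resistant MV4-11 AML cells, 500 per well, added to predispensed compounds and incubated 72 hr at 37 C, 5% CO2. Viability measured by CellTiter-Glo luminescence after 10 min at room temperature.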
Potency is read from the fitted curve at half-maximal effect.

| SMILES | Potency [1] | Potency [2] | viability (% of control) [1] | viability, % of control [2] |
| --- | --- | --- | --- | --- |
| Cc1coc2c1CC1OC1(C)CCC1OC1(C)C2 (configuration not stated) | inactive | inactive | – | – |
| CC(O)/C=C/C1(O)C(C)C(O[C@@H]2O[C@H](CO)[C@@H](O)[C@H](O)[C@H]2O)C(O)CC1(C)C (some centres not stated) | inactive | inactive | – | – |
| CC(C)CC(=O)O[C@@H]1OC=C(CO[C@@H]2O[C@H](CO)[C@@H](O)[C@H](O)[C@H]2O)[C@H]2[C@@H]3O[C@H]3[C@@](O)(CO)[C@@H]12 | inactive | inactive | – | – |
| C[C@@H]1C(=O)O[C@H]2CC34[C@H]5C[C@@H](C(C)(C)C)C36[C@@H](OC(=O)[C@@H]6O)O[C@@]4(C(=O)O5)[C@]21O (some centres not stated) | inactive | inactive | – | – |
| NCc1ccc(Nc2ncc(F)c(Nc3ccccc3)n2)cc1 | 651 nM (active) | 1460 nM (active) | – | – |
| C=C1C(=O)OC2/C=C(\COC(C)=O)CC/C=C(\C=O)CC(OC(=O)C(C)CC)C12 (configuration not stated) | 1590 nM (active) | 1120 nM (active) | – | – |
| CC(C)c1ccc(NC(=O)c2cccs2)c(-c2nc3ccccc3[nH]c2=O)c1 | 8200 nM (active) | 11600 nM (active) | – | – |
| CN[C@@H]1[C@@H](O)[C@@H](O[C@@H]2[C@@H](O)[C@H](O[C@H]3O[C@@H]([C@@H](C)NC)CC[C@H]3N)[C@@H](N)C[C@H]2N)OC[C@]1(C)O | inactive | inactive | – | – |
| C[C@H]1[C@H](C)CC[C@]2(C(=O)OC3OC(CO)C(O)C(O)C3O)CC[C@]3(C(=O)O)C(=CCC4[C@@]5(C)CC[C@H](O[C@@H]6O[C@@H](C)[C@H](OC7OC(CO)C(O)C(O)C7O)[C@@H](O)[C@H]6O)C(C)(C)C5CC[C@]43C)[C@H]12 (some centres not stated) | – | – | 80.8% [at 9.25 µM] | 108% [at 9.25 µM] |
| C=C1CC[C@@H]2C(C)(C)CCC[C@@]2(C)[C@@H]1CC/C(=C/C(=O)OC)COC(C)=O | inactive | inactive | – | – |
| CC1=C(C(=O)Nc2cc(Cl)ccc2Cl)C(c2ccco2)C2=C(CCCC2=O)N1 (configuration not stated) | 14600 nM (active) | 16400 nM (active) | – | – |
| COc1cc(/C=C/C(=O)OC2CC(OC(C)=O)C(OC(C)=O)C3C2CCC2C(=O)OC(c4ccoc4)CC23C)ccc1O[C@@H]1O[C@H](CO)[C@@H](O)[C@H](O)[C@H]1O (some centres not stated) | inactive | inactive | – | – |
| CN1CCN(C(=O)c2ccc(Nc3nccc(-c4cccs4)n3)cc2Cl)CC1 | 731 nM (active) | 2060 nM (active) | – | – |
| CCCCNc1ncc(C(=O)NCc2ccc(-n3ccnc3)cc2)c(NC2CCC(O)CC2)n1 (configuration not stated) | 92 nM (active) | 259 nM (active) | – | – |
| CCOc1cc(CNC2CCCC2)cc(Cl)c1OCc1ccc(Cl)cc1 | 4610 nM (active) | 5800 nM (active) | – | – |
| CC[C@@H](N)CNc1ccnc(-c2cc(-c3cnn(C)c3)ccc2O)n1 | 920 nM (active) | 1640 nM (active) | – | – |
| CC(C)(O)C1CC=C(C(=O)OC[C@H]2O[C@@H](Oc3cc(C(=O)O)cc(O)c3O)[C@H](O)[C@@H](O)[C@@H]2O)CC1 (some centres not stated) | inactive | inactive | – | – |
| CNS(=O)(=O)c1ccccc1Nc1nc(Nc2ccc(N3CCN(C)CC3)cc2OC)ncc1Cl | 20.6 nM (active) | 36.6 nM (active) | – | – |
| O=C(c1c2ccccc2cc2ccccc12)N1CCC(N2CCC[C@@H](C(=O)N3CCOCC3)C2)CC1 | inactive | 16400 nM (active) | – | – |

| SMILES | Potency [1] | Potency [2] | viability (% of control) [1] | viability, % of control [2] |
| --- | --- | --- | --- | --- |
| CC/C=C/C(O)C(O)C1=C(C)C(=O)C2(O1)C(=O)NC(OC)(C(=O)c1ccccc1)C2O (configuration not stated) | inactive | inactive | – | – |
| CC(C)CC(=O)NCCn1cc(C(=O)O)c(=O)cc1C(O)c1ccccc1 (configuration not stated) | inactive | inactive | – | – |
| CCc1c(Cl)c(O)c(Cl)c(O)c1C(=O)O[C@H]1[C@H](O)[C@H](OC)[C@H](OC/C2=C\C=C\C[C@H](O)/C(C)=C\[C@H](CC)[C@@H](O[C@@H]3OC(C)(C)[C@@H](OC(=O)C(C)C)[C@H](O)[C@@H]3O)/C(C)=C/C(C)=C/C[C@@H]([C@@H](C)O)OC2=O)O[C@@H]1C | 7090 nM (active) | 3990 nM (active) | – | – |
| O=C(/C=C/c1ccc(O)cc1)N[C@@H](Cc1ccc(O)cc1)C(=O)O | inactive | inactive | – | – |
| CC1C2=CC(=O)OC2(O)CC2C1CCC1C(C)(C)CCC(O)C21C (configuration not stated) | 12800 nM (active) | 4530 nM (active) | – | – |
| O=c1c2cccnc2n(-c2cccc([N+](=O)[O-])c2)c(=O)n1Cc1ccncc1 | inactive | inactive | – | – |
| CC(/C=C/C1(O)C(C)CC(O)CC1(C)C)OC1OC(CO)C(O)C(O)C1O (configuration not stated) | inactive | inactive | – | – |
| C[C@@H]1CC[C@]2(C(=O)O[C@@H]3O[C@H](CO)[C@@H](O)[C@H](O)[C@H]3O)CC[C@]3(C)C(=CCC4[C@@]5(C)C[C@@H](O)[C@H](O)[C@@](C)(C(=O)O[C@H]6[C@H](O)C[C@@]7(C)C(CC[C@]8(C)C7CC=C7[C@H]9[C@](C(=O)O[C@@H]%10O[C@H](CO)[C@@H](O)[C@H](O)[C@H]%10O)(CC[C@@H](C)[C@@]9(C)O)CC[C@]78C)[C@@]6(CO)C(=O)O)C5CC[C@]43C)[C@@H]2[C@]1(C)O (some centres not stated) | – | – | 65.2% [at 9.25 µM] | 103% [at 9.25 µM] |
| N#C[C@@H]1C[C@H](F)CN1C(=O)CNC1[C@H]2CN(C(=O)c3ccc(F)cc3)C[C@@H]12 (some centres not stated) | inactive | inactive | – | – |
| C=C[C@H]1[C@H](O[C@@H]2O[C@H](CO)[C@@H](O)[C@H](O)[C@H]2O)OC=C(C(=O)OC)[C@H]1CC(=O)O | inactive | inactive | – | – |
| Oc1cccc(Nc2ccnc3cc(-c4cccc(CN5CCOCC5)c4)sc23)c1 | 291 nM (active) | 461 nM (active) | – | – |
| CC(=O)[C@@H]1C[C@H](C(C)(C)O[C@@H]2O[C@H](CO)[C@@H](O)[C@H](O)[C@H]2O)CC[C@@]2(CO)OC(=O)C[C@@H]12 | inactive | inactive | – | – |
| Cc1c(C(=O)O)c(O)cc2c1C(=O)c1c(O)c([C@@H]3O[C@H](CO)[C@@H](O)[C@H](O)[C@H]3O)c(O)c(O)c1C2=O | inactive | inactive | – | – |
| O=C(NCCN1CCC(n2c(=O)[nH]c3ccccc32)CC1)c1cc2cc(F)ccc2[nH]1 | 18400 nM (active) | 18400 nM (active) | – | – |
| O=C(/C=C/c1ccc(O)cc1)c1ccc(O)cc1O | 18600 nM (active) | 11800 nM (active) | – | – |
| COC(=O)CCc1cc2ccoc2c(OC)c1O[C@@H]1O[C@H](CO)[C@@H](O)[C@H](O)[C@H]1O | inactive | inactive | – | – |
| CC1(C)CC[C@]2(C(=O)O)CC[C@]3(C)C(=CCC4[C@@]5(C)CC[C@H](O[C@@H]6O[C@H](C(=O)O)[C@@H](O)[C@H](O)[C@H]6O)C(C)(CO)C5CC[C@]43C)C2C1 (some centres not stated) | inactive | inactive | – | – |
| CC(C)=C1CC2C(CCC2(C)O)C(C)(O)CC1=O (configuration not stated) | inactive | inactive | – | – |
| COc1cc(C(=O)OCC2=CCC3C(C(=O)O)=COC(O[C@@H]4O[C@H](CO)[C@@H](O)[C@H](O)[C@H]4O)C23)ccc1O (some centres not stated) | inactive | inactive | – | – |

| SMILES | Potency [1] | Potency [2] | viability (% of control) [1] | viability, % of control [2] |
| --- | --- | --- | --- | --- |
| CCCCCOc1ccc(-c2cc(-c3ccc(C(=O)N[C@H]4C[C@@H](O)[C@@H](O)NC(=O)C5[C@@H](O)[C@@H](C)CN5C(=O)C([C@H](O)CC(N)=O)NC(=O)C([C@H](O)[C@@H](O)c5ccc(O)c(OS(=O)(=O)O)c5)NC(=O)C5C[C@@H](O)CN5C(=O)C([C@@H](C)O)NC4=O)cc3)no2)cc1 (some centres not stated) | inactive | inactive | – | – |
| C[C@H](/C=C/[C@@]1(O)[C@H](C)CC(=O)CC1(C)C)O[C@@H]1O[C@H](CO[C@@H]2OC[C@@H](O)[C@H](O)[C@H]2O)[C@@H](O)[C@H](O)[C@H]1O | inactive | inactive | – | – |
| Cc1cc(C(=O)Nc2nc3cccc(Cl)c3n2C2CCCCN(C(=O)/C=C/CN(C)C)C2)ccn1 (configuration not stated) | 5170 nM (active) | 8200 nM (active) | – | – |
| O=C(C[C@@H]1C(C(=O)O)=CO[C@@H](O[C@@H]2O[C@H](CO)[C@@H](O)[C@H](O)[C@H]2O)/C1=C\CO)OCCc1ccc(O)cc1 | inactive | inactive | – | – |
| CCOc1cn(-c2ccc(F)cc2C)nc1C(=O)Nc1ccc(Oc2ccnc3cc(OC)c(OC)cc23)c(F)c1 | 259 nM (active) | 651 nM (active) | – | – |
| C/C1=C/CCC2=CC(OC2=O)C(C)(C)/C=C/C1=O (configuration not stated) | 517 nM (active) | 517 nM (active) | – | – |
| CC1(C)OC(=O)C(OCC2CC2)=C1c1ccc(S(C)(=O)=O)cc1 | inactive | inactive | – | – |
| COc1ccc2[nH]c3c(c2c1)CCN[C@]31CS[C@@H]2c3c(OC(C)=O)c(C)c4c(c3[C@H](COC1=O)N1[C@@H]2[C@H]2c3c(cc(C)c(OC)c3O)C[C@@H]([C@@H]1O)N2C)OCO4 | 1.5 nM (active) | 1.1 nM (active) | – | – |
| COc1cc2c(Nc3cc(F)c(Cl)c(Cl)c3)ncnc2cc1OCC1CCCN(C)CCC1 | 1160 nM (active) | 2590 nM (active) | – | – |
| CC(C)C1CCC(CO)=CC1/C=C(\CO)C(=O)OCC1(O)CCC(C(C)C)C2C=C(C(=O)O)COC(=O)C21 (configuration not stated) | inactive | inactive | – | – |
| C[C@]12CCC(=O)C=C1[C@@H](O)C[C@@H]1[C@@H]2[C@@H](O)C[C@@]2(C)[C@H]1CC[C@]2(O)C(=O)CO | inactive | inactive | – | – |
| C/C=C(\C)C(=O)OCC1OC(OC2OC(CO)C(O)C(O)C2O)C(O)C(O)C1O (configuration not stated) | inactive | inactive | – | – |
| CCCC(=O)Nc1cccc(NC(=O)c2ccccc2Br)c1 | inactive | inactive | – | – |
| C=C1C(=O)OC2C=C(C)CC/C=C(\CO)CC(O)C12 (configuration not stated) | 10300 nM (active) | 11600 nM (active) | – | – |
| C=C1OC2CC(C(=O)O)C=CC2NC1=O (configuration not stated) | inactive | 2910 nM (active) | – | – |
| CC(/C=C/C1=CC2=CC(=O)C(C)(O)C(O)C2=CO1)=C\C(C)CCO (configuration not stated) | inactive | inactive | – | – |
| COc1cc2c(cc1OC)/C(=C/c1ccc(O)cc1)C(=O)N2 | 8200 nM (active) | 18400 nM (active) | – | – |
| CC(C)=CCC/C(C)=C/CCC1(C)Oc2c(c(O)cc3c2CN(C(CCC(=O)O)C(=O)O)C3=O)CC1O (configuration not stated) | inactive | inactive | – | – |
